PubChem BioAssay AID1159580 (chemical genetic matrix, 2015)
Where “and” joins values, the source holds several entries; their conditions need not be identical. Identical values can stand only once. About 2,000 (36%) of roughly 5,500 compounds were called active. Another 18% or so got no clear call; they are omitted. Rule as the data show it: active = normalized growth mostly below about 0.91 (no sharp cut-off); inconclusive = no clear call, values can overlap the other calls; inactive = mostly above about 0.92. This is one part of the list.

Assay: chemical genetic growth profiling, strain panel (AID 1159580);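 also: tested at 20 µM; growth read once vehicle control cultures reached saturation at 30 °C; 1 = growth at the plate median or of vehicle wells; lower values mean less growth of the strain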
Conditions: S. cerevisiae deletion strains, growth OD

With `CCC(=O)O[C@H]1CCC2C3CCc4cc(O)ccc4C3CC[C@@]21C` (stereo partly drawn) the normalized growth (locus YAL013W, strain DEP1, stronger effect = lower value) was 0.7 (active), the normalized growth (locus YAL021C, strain ccr4, stronger effect = lower value) was 0.97 (inactive) and the normalized growth (locus YAL026C, strain drs2, stronger effect = lower value) was 1 (inactive). For the same compound, the normalized growth (locus YAL030W, strain snc1, stronger effect = lower value) was 0.988 (inactive), the normalized growth (locus YBL061C, strain skt5, stronger effect = lower value) was 0.98 (inactive) and the normalized growth (locus YBR009C, strain hhf1, stronger effect = lower value) was 0.957 (inactive). The normalized growth (locus YBR021W, strain FUR4, stronger effect = lower value) was 0.908 (inactive), the normalized growth (locus YBR023C, strain chs3, stronger effect = lower value) was 0.981 (inactive) and the normalized growth (locus YBR171W, strain sec66, stronger effect = lower value) was 0.997 (inactive). The normalized growth (locus YBR229C, strain ROT2, stronger effect = lower value) was 0.999 (inactive), the normalized growth (locus YBR231C, strain swc5, stronger effect = lower value) was 0.974 (inactive) and the normalized growth (locus YBR279W, strain paf1, stronger effect = lower value) was 1 (inactive). For the same compound, the normalized growth (locus YCL011C, strain gbp2, stronger effect = lower value) was 0.962 (inactive), the normalized growth (locus YCL016C, strain dcc1, stronger effect = lower value) was 0.992 (inactive) and the normalized growth (locus YCL029C, strain bik1, stronger effect = lower value) was 0.994 (inactive). For the same compound, the normalized growth (locus YCL061C, strain MRC1, stronger effect = lower value) was 0.991 (inactive), the normalized growth (locus YCL069W, strain vba3, stronger effect = lower value) was 0.997 (inactive) and the normalized growth (locus YCR088W, strain abp1, stronger effect = lower value) was 0.991 (inactive). For the same compound, the normalized growth (locus YDL005C, strain med2, stronger effect = lower value) was 0.966 (inactive), the normalized growth (locus YDL035C, strain GPR1, stronger effect = lower value) was 0.975 (inactive) and the normalized growth (locus YDL040C, strain nat1, stronger effect = lower value) was 1 (inactive). For the same compound, the normalized growth (locus YDL074C, strain BRE1, stronger effect = lower value) was 0.447 (active), the normalized growth (locus YDL101C, strain DUN1, stronger effect = lower value) was 0.951 (inactive) and the normalized growth (locus YDL134C, strain PPH21, stronger effect = lower value) was 0.956 (inactive). The normalized growth (locus YDL185W, strain tfp1, stronger effect = lower value) was 1.01 (inactive), the normalized growth (locus YDL192W, strain arf1, stronger effect = lower value) was 1.01 (inactive) and the normalized growth (locus YDR001C, strain nth1, stronger effect = lower value) was 0.994 (inactive). The normalized growth (locus YDR069C, strain doa4, stronger effect = lower value) was 0.97 (inactive), the normalized growth (locus YDR101C, strain arx1, stronger effect = lower value) was 0.986 (inactive) and the normalized growth (locus YDR137W, strain rgp1, stronger effect = lower value) was 0.854 (inactive). For the same compound, the normalized growth (locus YDR150W, strain NUM1, stronger effect = lower value) was 1 (inactive), the normalized growth (locus YDR159W, strain sac3, stronger effect = lower value) was 0.596 (active) and the normalized growth (locus YDR162C, strain NBP2, stronger effect = lower value) was 0.993 (inactive). The normalized growth (locus YDR195W, strain ref2) was 0.209 (active), the normalized growth (locus YDR297W, strain sur2, stronger effect = lower value) was 0.989 (inactive) and the normalized growth (locus YDR318W, strain mcm21, stronger effect = lower value) was 1 (inactive). For the same compound, the normalized growth (locus YDR334W, strain swr1, stronger effect = lower value) was 0.962 (inactive), the normalized growth (locus YDR335W, strain msn5, stronger effect = lower value) was 0.99 (inactive) and the normalized growth (locus YDR388W, stronger effect = lower value) was 0.987 (inactive). The normalized growth (locus YDR392W, strain spt3, stronger effect = lower value) was 0.531 (active), the normalized growth (locus YDR502C, strain sam2, stronger effect = lower value) was 0.997 (inactive) and the normalized growth (locus YEL003W, strain gim4, stronger effect = lower value) was 0.984 (inactive). For the same compound, the normalized growth (locus YEL037C, strain rad23, stronger effect = lower value) was 0.995 (inactive), the normalized growth (locus YEL061C, strain CIN8 (second series), stronger effect = lower value) was 0.969 (inactive) and the normalized growth (locus YEL061C, strain CIN8, stronger effect = lower value) was 0.999 (inactive). For the same compound, the normalized growth (locus YER015W, strain faa2, stronger effect = lower value) was 0.988 (inactive), the normalized growth (locus YER016W, strain bim1, stronger effect = lower value) was 0.996 (inactive) and the normalized growth (locus YER110C, stronger effect = lower value) was 1.02 (inactive). The normalized growth (locus YER111C, strain swi4, stronger effect = lower value) was 0.974 (inactive), the normalized growth (locus YER155C, strain BEM2 (second series), stronger effect = lower value) was 0.988 (inactive) and the normalized growth (locus YER155C, strain BEM2, stronger effect = lower value) was 0.295 (active). For the same compound, the normalized growth (locus YER167W, strain BCK2, stronger effect = lower value) was 0.933 (inactive), the normalized growth (locus YFR010W, strain ubp6, stronger effect = lower value) was 0.956 (inactive) and the normalized growth (locus YGL078C, strain dbp3, stronger effect = lower value) was 1.01 (inactive). The normalized growth (locus YGL086W, strain mad1, stronger effect = lower value) was 0.985 (inactive), the normalized growth (locus YGL167C, strain pmr1, stronger effect = lower value) was 0.98 (inactive) and the normalized growth (locus YGL173C, strain kem1, stronger effect = lower value) was 0.986 (inactive). For the same compound, the normalized growth (locus YGL227W, strain vid30, stronger effect = lower value) was 0.976 (inactive), the normalized growth (locus YGL240W, strain doc1, stronger effect = lower value) was 0.972 (inactive) and the normalized growth (locus YGL248W, strain PDE1, stronger effect = lower value) was 0.961 (inactive). The normalized growth (locus YGL253W, strain hxk2, stronger effect = lower value) was 1 (inactive), the normalized growth (locus YGR135W, strain pre9, stronger effect = lower value) was 1.01 (inactive) and the normalized growth (locus YGR229C, strain SMI1, stronger effect = lower value) was 0.584 (active). For the same compound, the normalized growth (locus YGR252W, strain gcn5, stronger effect = lower value) was 0.973 (inactive), the normalized growth (locus YHR013C, strain ard1, stronger effect = lower value) was 0.885 (inactive) and the normalized growth (locus YHR027C, strain rpn1, stronger effect = lower value) was 0.992 (inactive). The normalized growth (locus YHR030C, strain SLT2, stronger effect = lower value) was 0.968 (inactive) and 0.298 (active), the normalized growth (locus YHR079C, strain IRE1 (second series), stronger effect = lower value) was 1.01 (inactive) and the normalized growth (locus YHR079C, strain IRE1, stronger effect = lower value) was 0.538 (active). The normalized growth (locus YHR094C, strain hxt1, stronger effect = lower value) was 0.997 (inactive), the normalized growth (locus YHR129C, strain ARP1, stronger effect = lower value) was 0.932 (inactive) and the normalized growth (locus YHR142W, strain chs7, stronger effect = lower value) was 0.931 (inactive). The normalized growth (locus YHR200W, strain rpn10, stronger effect = lower value) was 1.01 (inactive), the normalized growth (locus YIL066C, strain RNR3, stronger effect = lower value) was 0.927 (inactive) and the normalized growth (locus YIL073C, strain SPO22, stronger effect = lower value) was 0.781 (inactive). For the same compound, the normalized growth (locus YIL125W, strain kgd1, stronger effect = lower value) was 1 (inactive), the normalized growth (locus YIR030C, strain dcg1, stronger effect = lower value) was 1 (inactive) and the normalized growth (locus YJL092W, strain hpr5, stronger effect = lower value) was 0.984 (inactive). For the same compound, the normalized growth (locus YJL095W, strain BCK1 (second series), stronger effect = lower value) was 0.996 (inactive), the normalized growth (locus YJL095W, strain BCK1, stronger effect = lower value) was 0.756 (active) and 0.227 (active) and the normalized growth (locus YJL115W, strain asf1, stronger effect = lower value) was 0.988 (inactive). For the same compound, the normalized growth (locus YJL129C, strain trk1, stronger effect = lower value) was 0.814 (active), the normalized growth (locus YJL134W, strain LCB3, stronger effect = lower value) was 0.993 (inactive) and the normalized growth (locus YJL154C, strain vps35, stronger effect = lower value) was 0.995 (inactive). The normalized growth (locus YJL164C, strain tpk1, stronger effect = lower value) was 0.904 (active), the normalized growth (locus YJL166W, strain qcr8, stronger effect = lower value) was 0.989 (inactive) and the normalized growth (locus YJL168C, strain set2, stronger effect = lower value) was 1 (inactive). The normalized growth (locus YJL187C, strain SWE1 (second series), stronger effect = lower value) was 0.925 (inactive).
